# Values joined by “and” are separate entries in the source; they are usually repeats but may differ in a detail not shown here. Identical values can stand only once. The panel holds about 79,000 compounds, 15% with a hit somewhere; the sample as a whole holds those more often. The source holds several records for some structures; these can differ, active in one and inactive in another. Active and inactive are the calls of the source. No stated cut-off is given here; in the data, active means growth inhibition above about 70%; inactive means the rest.
# Assay: NCI Yeast Anticancer Drug Screen. Data for the cln2 rad14 strain (AID 165);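 further: 0% = growth equal to vehicle treated cultures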
# Details: S. cerevisiae cln2 rad14 strain, at 50.0 µM, stronger effect = higher value
# Procedure, shortened: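 Yeast strain cln2 rad14, bearing defects in cell cycle control and DNA repair, serves as the test system; values reflect growth inhibition compared with vehicle.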
row,Structure (SMILES),growth inhibition
1,CC(C)(C)CC(C)(C)c1ccc(O)cc1,99.5% (active)
2,CC[n+]1c(/C=C/c2ccc(N(CCCl)CCCl)cc2)ccc2cc(I)ccc21,88.9% (active)
3,CCCCCCC1CCC2CCCC(C)N12 (stereo not drawn),71.1% (active)
4,C[N+](C)(C)CC1CCC(C[N+](C)(C)C)C1=O (stereo not drawn),16.3% (inactive)
5,CCC[CH2][Sn]1([CH2]CCC)[O]C(=O)c2cc(C)ccc2[O]1,89.3% (active)
6,COc1ccc(CC2C(=O)NC(C)C(=O)N(C)C3C(=O)N(C)C(Cc4ccc(O)c(c4)Oc4ccc(cc4)C3O)C(=O)NC(C)C(=O)NC(C)C(=O)N2C)cc1 (stereo not drawn),84.5% (active)
7,CC(=O)Nc1cccc([As+](C)(c2cccc(NC(C)=O)c2)c2cccc(NC(C)=O)c2)c1,-26% (inactive)
8,COC1OC(COC(C)=O)C(OC(C)=O)C(OC(C)=O)[C]1(OC(C)=O)[Hg][O]C(C)=O (stereo not drawn),99.4% (active)
9,CCOC(=O)C(NC(=O)C(Cc1ccc(N(CCCl)CCCl)cc1)NC(C)=O)C(C)C (stereo not drawn),67.7% (inactive) and -2.95% (inactive)
10,CN1c2cccc[c]2[Sn]([CH3])([CH3])[c]2ccccc21,94% (active)
11,Cc1ccc(C(=O)OC(C(=O)O)C(OC(=O)c2ccc(C)cc2)C(=O)O)cc1 (stereo not drawn) (tested in a mixture with another compound),-1.75% (inactive) and 91.3% (active)
12,CC(C)(c1ccccc1)c1ccc(O)cc1,98.8% (active)
13,CC1(C)N=C(N)N=C(N)N1CCCOc1ccc(NC(=O)c2ccc(S(=O)(=O)F)cc2)cc1,-9% (inactive)
14,CC1=CC2OC3CC4OC(=O)/C=C/C=C/C(=O)OCCC(C)C(O)C(=O)OCC2(CC1O)C4(C)C31CO1 (stereo not drawn),91.7% (active)
15,C=CCOc1cc2c(ccc1=O)-c1c(cc(OC)c(OC)c1OC)CCC2NC(C)=O (stereo not drawn),96.3% (active)
16,c1ccc2c(c1)[As]=c1ccccc1=[As]2 (stereo not drawn),92.1% (active)
17,CCC(C)(c1ccc(O)cc1)c1ccc(O)cc1,99% (active)
18,COc1cc(C2c3cc4c(cc3[C@@H](Nc3ccc(F)cc3)C3COC(=O)[C@H]23)OCO4)cc(OC)c1O (stereo partly drawn),87.8% (active)
19,CC(C)(C)OC(=O)NC(CSC(c1ccccc1)(c1ccccc1)c1cccs1)C(=O)O (stereo not drawn),78.8% (active)
20,CCOP(=S)(OCC)OC(c1ccc(Cl)cc1)c1ccc(Cl)cc1,15.8% (inactive)

row,Structure (SMILES),growth inhibition
1,COc1ccc(OC)c(C=O)c1,-38.2% (inactive)
2,CC(=O)Oc1cccc2c1CC(C[Se]c1ccccc1)C(=O)O2 (stereo not drawn),25.4% (inactive)
3,CCOC(=S)S,95.8% (active)
4,CC(NCCN(C)C)C1CC2CCCCN2C1 (stereo not drawn),41.1% (inactive)
5,Nc1ncc(CCCCc2ccc(NC(=O)Nc3ccc(S(=O)(=O)F)cc3)cc2)c(N)n1,92.8% (active)
6,CC#N.FC(F)(F)C#CC(F)(F)F.FC(F)(F)C#CC(F)(F)F.FC(F)(F)C#CC(F)(F)F.[W],99.2% (active)
7,[Cl][Hg][CH2]CC1CC=CCC1 (stereo not drawn),99.5% (active)
8,CC(=O)O[C@H]1CC[C@H]2[C@@H]3CCC4=CC(=O)CC[C@@H]4[C@H]3CC[C@]12C,14.8% (inactive)
9,c1ccc(P(CCP(c2ccccc2)c2ccccc2)CCP(c2ccccc2)c2ccccc2)cc1,5.95% (inactive)
10,Cc1cc(NCc2ccccc2)c2ccccc2[n+]1CCCCCCCCCC[n+]1c(C)cc(NCc2ccccc2)c2ccccc21,91.1% (active)
11,CCCCC(CC)CNP(=S)(NCC(CC)CCCC)NCC(CC)CCCC (stereo not drawn),35.8% (inactive)
12,Nc1c(Br)cc(Br)c2c1C(=O)c1ccccc1C2=O,41.9% (inactive)
13,O=[N+]([O-])/C=C/c1cc2c(cc1Br)OCO2,94.2% (active)
14,CC(Br)CN(CC(C)Br)c1ccc2c(c1)Cc1ccccc1-2 (stereo not drawn),56.3% (inactive)
15,c1ccc2c[n+](CCCCCCCCCC[n+]3ccc4ccccc4c3)ccc2c1,83.7% (active)
16,CCC[CH2][Sn]([N]=C=S)([N]=C=S)[N]=C=S.O=P(c1ccccc1)(c1ccccc1)c1ccccc1.O=P(c1ccccc1)(c1ccccc1)c1ccccc1,23.1% (inactive)
17,CN(CCC(N)CC(=O)NC1C=CC(n2ccc(N)nc2=O)OC1C(=O)O)C(=N)N (stereo not drawn),90% (active) and 90.2% (active)
18,O=C1C=CC(=O)N1c1cccc2ccccc12 (tested in a mixture with another compound),15.8% (inactive)
19,CN(C)c1ccc(N=Cc2c([O-])ccc3ccccc23)cc1.[C-]#[O+].[C-]#[O+].[Ir],77.1% (active)

# Assay: NCI Yeast Anticancer Drug Screen. Data for the bub3 strain (AID 167)
# Details: S. cerevisiae bub3 mutant strain, at 5.0 µM (retest, dose inferred, filed as 0.5), stronger effect = higher value
# Procedure, shortened: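 Yeast carrying a defined mutation is treated with each compound, and growth is compared with that of vehicle-exposed cells to give inhibition.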
row,Structure (SMILES),growth inhibition
1,CC(C)(C)CC(C)(C)c1ccc(O)cc1,-22% (inactive)
2,CC[n+]1c(/C=C/c2ccc(N(CCCl)CCCl)cc2)ccc2cc(I)ccc21,99% (active)
3,CCCCCCC1CCC2CCCC(C)N12 (stereo not drawn),-19% (inactive)
4,C[N+](C)(C)CC1CCC(C[N+](C)(C)C)C1=O (stereo not drawn),-2% (inactive)
5,CCC[CH2][Sn]1([CH2]CCC)[O]C(=O)c2cc(C)ccc2[O]1,91% (active)
6,COc1ccc(CC2C(=O)NC(C)C(=O)N(C)C3C(=O)N(C)C(Cc4ccc(O)c(c4)Oc4ccc(cc4)C3O)C(=O)NC(C)C(=O)NC(C)C(=O)N2C)cc1 (stereo not drawn),19% (inactive)
7,CC(=O)Nc1cccc([As+](C)(c2cccc(NC(C)=O)c2)c2cccc(NC(C)=O)c2)c1,5% (inactive)
8,COC1OC(COC(C)=O)C(OC(C)=O)C(OC(C)=O)[C]1(OC(C)=O)[Hg][O]C(C)=O (stereo not drawn),99% (active)
9,CCOC(=O)C(NC(=O)C(Cc1ccc(N(CCCl)CCCl)cc1)NC(C)=O)C(C)C (stereo not drawn),-2% (inactive)
10,CN1c2cccc[c]2[Sn]([CH3])([CH3])[c]2ccccc21,7% (inactive)
11,Cc1ccc(C(=O)OC(C(=O)O)C(OC(=O)c2ccc(C)cc2)C(=O)O)cc1 (stereo not drawn) (tested in a mixture with another compound),-10% (inactive)
12,CC(C)(c1ccccc1)c1ccc(O)cc1,-23% (inactive)
13,CC1(C)N=C(N)N=C(N)N1CCCOc1ccc(NC(=O)c2ccc(S(=O)(=O)F)cc2)cc1,-8% (inactive)
14,CC1=CC2OC3CC4OC(=O)/C=C/C=C/C(=O)OCCC(C)C(O)C(=O)OCC2(CC1O)C4(C)C31CO1 (stereo not drawn),96% (active)
15,C=CCOc1cc2c(ccc1=O)-c1c(cc(OC)c(OC)c1OC)CCC2NC(C)=O (stereo not drawn),-5% (inactive)
16,c1ccc2c(c1)[As]=c1ccccc1=[As]2 (stereo not drawn),91% (active)
17,CCC(C)(c1ccc(O)cc1)c1ccc(O)cc1,43% (inactive)
18,COc1cc(C2c3cc4c(cc3[C@@H](Nc3ccc(F)cc3)C3COC(=O)[C@H]23)OCO4)cc(OC)c1O (stereo partly drawn),99% (active)
19,CC(C)(C)OC(=O)NC(CSC(c1ccccc1)(c1ccccc1)c1cccs1)C(=O)O (stereo not drawn),9% (inactive)
20,CCOP(=S)(OCC)OC(c1ccc(Cl)cc1)c1ccc(Cl)cc1,11% (inactive)

row,Structure (SMILES),growth inhibition
1,COc1ccc(OC)c(C=O)c1,2% (inactive)
2,CC(=O)Oc1cccc2c1CC(C[Se]c1ccccc1)C(=O)O2 (stereo not drawn),-7% (inactive)
3,CCOC(=S)S,29% (inactive)
4,CC(NCCN(C)C)C1CC2CCCCN2C1 (stereo not drawn),3% (inactive)
5,Nc1ncc(CCCCc2ccc(NC(=O)Nc3ccc(S(=O)(=O)F)cc3)cc2)c(N)n1,-4% (inactive)
6,CC#N.FC(F)(F)C#CC(F)(F)F.FC(F)(F)C#CC(F)(F)F.FC(F)(F)C#CC(F)(F)F.[W],94% (active)
7,[Cl][Hg][CH2]CC1CC=CCC1 (stereo not drawn),99% (active)
8,CC(=O)O[C@H]1CC[C@H]2[C@@H]3CCC4=CC(=O)CC[C@@H]4[C@H]3CC[C@]12C,1% (inactive)
9,c1ccc(P(CCP(c2ccccc2)c2ccccc2)CCP(c2ccccc2)c2ccccc2)cc1,96% (active)
10,Cc1cc(NCc2ccccc2)c2ccccc2[n+]1CCCCCCCCCC[n+]1c(C)cc(NCc2ccccc2)c2ccccc21,99% (active)
11,CCCCC(CC)CNP(=S)(NCC(CC)CCCC)NCC(CC)CCCC (stereo not drawn),-5% (inactive)
12,Nc1c(Br)cc(Br)c2c1C(=O)c1ccccc1C2=O,1% (inactive)
13,O=[N+]([O-])/C=C/c1cc2c(cc1Br)OCO2,48% (inactive)
14,CC(Br)CN(CC(C)Br)c1ccc2c(c1)Cc1ccccc1-2 (stereo not drawn),-7% (inactive)
15,c1ccc2c[n+](CCCCCCCCCC[n+]3ccc4ccccc4c3)ccc2c1,88% (active)
16,CCC[CH2][Sn]([N]=C=S)([N]=C=S)[N]=C=S.O=P(c1ccccc1)(c1ccccc1)c1ccccc1.O=P(c1ccccc1)(c1ccccc1)c1ccccc1,-4% (inactive)
17,CN(CCC(N)CC(=O)NC1C=CC(n2ccc(N)nc2=O)OC1C(=O)O)C(=N)N (stereo not drawn),68% (inactive)
18,O=C1C=CC(=O)N1c1cccc2ccccc12 (tested in a mixture with another compound),-8% (inactive)
19,CN(C)c1ccc(N=Cc2c([O-])ccc3ccccc23)cc1.[C-]#[O+].[C-]#[O+].[Ir],2% (inactive)
